In publication PMC13494018:
Values without a mark were called inactive. The rule behind the calls is not given here.

B1: design_604_3e0b3014-b333-46f1-8adc-d7f0bf8048fa_672_dldesign_0_cycle1_af2pred (protein)
chain: ALEKATEAAKKAGEAVAKALGEEGKPVAEEAIEKIADPSTWKDGFSLFLRYAYYAGEEVYKKVDELLDEVLELLS
B2: design_604_3e0b3014-b333-46f1-8adc-d7f0bf8048fa_1498_dldesign_0_cycle1_af2pred (protein)
chain: SEKEKEEEERKKLAEEERAAAKAALAAAKAAAQKGDVAAAIAAAQEARIHASAYAQYLKTEEAKKERDAIVAAAKAAVAAAKAA
B3: design_604_3e0b3014-b333-46f1-8adc-d7f0bf8048fa_844_dldesign_0_cycle1_af2pred (protein)
chain: EEEKLKEAEKHLEKMIEILKEAAKKGYAKEEVELVKGDEETRKKGVYNAMGNVITGEGKEGVETARKISRYAKKSEELRKA
B4: design_604_3e0b3014-b333-46f1-8adc-d7f0bf8048fa_1413_dldesign_0_cycle1_af2pred (protein)
chain: EEEKEKRAEEKRKEIEELAKLAAENKEKGEKAVEKAKELVEKADEEEAPALAKALSRLVAAAYAVDEEVADKAFEAYALAWKKAQ
B5: design_604_3e0b3014-b333-46f1-8adc-d7f0bf8048fa_1191_dldesign_0_cycle1_af2pred (protein)
chain: EEKKKEIEELKKKVSKAQLELTDLAAKQDISKKDLEEKVQEAIRKAAKLGKIADEAVAKGEEYYPEAKKALEEALKVLEEAKKAVEEA
B6: design_604_3e0b3014-b333-46f1-8adc-d7f0bf8048fa_1004_dldesign_0_cycle1_af2pred (protein)
chain: AAAEAARKAEVAKKSKELAKQIAENASDEEKRKALLAEMRALAEAGTPEEAAIVVEEVHKGYEEAAEKLVEERR
B7: design_604_3e0b3014-b333-46f1-8adc-d7f0bf8048fa_1067_dldesign_0_cycle1_af2pred (protein)
chain: SEIEKGEALLKEDPEWAKAASDALGKIAEDPEEGEKYAKEVIEKVLKEDPEKGPLMAKAIEERSEKLKKRVEEALERAK
B8: design_604_3e0b3014-b333-46f1-8adc-d7f0bf8048fa_1387_dldesign_0_cycle1_af2pred (protein)
chain: ELDALVRAAIGEAVVFVLGPAAAPAAERIAAATPEEAKALLEEIAATQTPYQAAELLHTARAFAAYAETKYS
B9: design_604_3e0b3014-b333-46f1-8adc-d7f0bf8048fa_739_dldesign_0_cycle1_af2pred (protein)
chain: KEEILKEAKKLKEEAVKKAKEGNAEEGRKARKEFLEEMKKMAEKGDKKEISKITHEALEKIAEAIQEAKEKARKEEEEKK
B10: design_604_3e0b3014-b333-46f1-8adc-d7f0bf8048fa_818_dldesign_0_cycle1_af2pred (protein)
chain: EEVEKKSEEVKKLLEEGAKTTTIDAQLAASEAVELAEELMKKDPEKGLKVAEVVLKEAEKLLKANPGVGELTIKRAEKVIKRAKE
B11: design_604_3e0b3014-b333-46f1-8adc-d7f0bf8048fa_1074_dldesign_0_cycle1_af2pred (protein)
chain: DPAEERVEKARKEMEKAVEKYAEKGKKENLNLAYAEAIREISRIAKELVKEIGEEVRERALKIKEEQLKKLEKLEKEA
B12: design_604_3e0b3014-b333-46f1-8adc-d7f0bf8048fa_962_dldesign_0_cycle1_af2pred (protein)
chain: HHKKEKAKKVAELLEKARELAEKEGPEAAKPLIVEARSLAFEVDSELGRKIAKAGLLILKDLEKGLKILKEVQEEFKKIA
B13: design_604_3e0b3014-b333-46f1-8adc-d7f0bf8048fa_1186_dldesign_0_cycle1_af2pred (protein)
chain: SMSKELAEKIRKAIREIREAAERAIAEARRLVEEGRVEEGLAVLEEAEKEFRELAKKWEGYAASGVAENGAAALRAVREEIE
B14: design_604_3e0b3014-b333-46f1-8adc-d7f0bf8048fa_1344_dldesign_0_cycle1_af2pred (protein)
chain: KEKQKELLLESAVEEAEKAAKLLKDPELGKRLLTAVKAAKEDVSKAPEAAAVAREVGAKEPEASLEASAAAASLLSAYRIAKS
B15: design_604_3e0b3014-b333-46f1-8adc-d7f0bf8048fa_1013_dldesign_0_cycle1_af2pred (protein)
chain: SLEEILKEVKAENERLTARIEAAYERGLAAIAAGDLKAASAAAGEIAEARAEAALINTRYGNVAKEVEDKARELLREVRAAGKA
B16: design_604_3e0b3014-b333-46f1-8adc-d7f0bf8048fa_941_dldesign_0_cycle1_af2pred (protein)
chain: SLLDEAVALLAAANPALAPEFEKLARELQGYLDLAKDYPEIAPVMLKRATRVGEELVAVAAEAGPEVAEVATAAVEEVLAAIK
B17: design_604_3e0b3014-b333-46f1-8adc-d7f0bf8048fa_1117_dldesign_0_cycle1_af2pred (protein)
chain: MEGIETSDLLSKAIKTGKEAYKELKEVGTEEEAEKFKEEMVKKLFEAADADIEESKKLLKELLKEAEEKLEEAKKRKA
B18: design_604_3e0b3014-b333-46f1-8adc-d7f0bf8048fa_841_dldesign_0_cycle1_af2pred (protein)
chain: AELEKAIKEANALRDKALDNVGNPEEAQKYIDELKEKAKKAAELGGPEVAKEAEKMIKALEDTLEKAKKILE
B19: design_604_3e0b3014-b333-46f1-8adc-d7f0bf8048fa_1215_dldesign_0_cycle1_af2pred (protein)
chain: SRVEELGKRLANKGKKYSLDDAADFGAEMAIMAGLTEEEAEAAFKYAAEIDPSFAEAMKKGLALYKELTA
B20: design_604_3e0b3014-b333-46f1-8adc-d7f0bf8048fa_1084_dldesign_0_cycle1_af2pred (protein)
chain: SPAAAAAAVQYAAFDAIAAATDAATVKAIADAAVAALAAAAAADPAHAEQYAKAAAAIKSFADAAIKALK
B21: design_604_3e0b3014-b333-46f1-8adc-d7f0bf8048fa_1479_dldesign_0_cycle1_af2pred (protein)
chain: MEEEVKKAKEKIEKLEKAALKTIDILEESAKLGDDISGIKTAAKAAEKEFGKLAKEYPGAAAYAKEAEKKVVDYANKAIKAAKAAK
B22: design_604_3e0b3014-b333-46f1-8adc-d7f0bf8048fa_762_dldesign_0_cycle1_af2pred (protein)
chain: SKKVYELYAEAKLEQIKRAKELAPKGDPKLAAERAEKLAKEAKEAAKKAGEEGEKIAKEAEKEAEALKKEV
B23: design_604_3e0b3014-b333-46f1-8adc-d7f0bf8048fa_1221_dldesign_0_cycle1_af2pred (protein)
chain: AEMEERKAKGLEQAERLAERAKEAGKLNPEKAAELLGKAEAMLAKVRAMDNEAQWAEAAKEAAKLRELIAEAETEARRKKEEE
B24: design_604_3e0b3014-b333-46f1-8adc-d7f0bf8048fa_1397_dldesign_0_cycle1_af2pred (protein)
chain: SENELTEEAVSLAARVSKRANELGKKTGSEELLKLSEEAKELRDKIVDDPSTAEEALKKVKELEKRIEELTAA
B25: design_604_3e0b3014-b333-46f1-8adc-d7f0bf8048fa_1604_dldesign_0_cycle1_af2pred (protein)
chain: MKDAEKLDEINKLSAEAGKLLKEAAKKDPSRKAELEAAAKEAAKKFDEAYDLFEKDPDAGLALAKEAYKEVKKLVEA
B26: design_604_3e0b3014-b333-46f1-8adc-d7f0bf8048fa_1571_dldesign_0_cycle1_af2pred (protein)
chain: DPKQLLSDARDQITELFFEAGKEAVPYNRKVVAALKAGDLDAALAAVEEFQKEYPEVGAKAKAVMDKAIAAAKAA
B27: design_604_3e0b3014-b333-46f1-8adc-d7f0bf8048fa_1128_dldesign_0_cycle1_af2pred (protein)
chain: MAEKEAQLKKIEEEKKKVSEKFFEAFELASSKELASEISKKSKEANELFKKGREDPSIADKTMEEAKKIAEEALEKAKKEKEA
B28: design_604_3e0b3014-b333-46f1-8adc-d7f0bf8048fa_1627_dldesign_0_cycle1_af2pred (protein)
chain: ENLEKAKAADEKAKKFEDKAKEYEAKGKAEGKKYLYKAAAYYYAAAHAYNVAAKYYEKEGKAEEAAAAKAKAKEAEAKGNELAAK
B29: design_604_3e0b3014-b333-46f1-8adc-d7f0bf8048fa_950_dldesign_0_cycle1_af2pred (protein)
chain: AEEALKKAEEYAAKGDEYAAKGEAYEKSGDKLEEAAKYYAKAASYYLLAANAYLAAGNEEKAKEAEAKAEEAAEKATEAYQKASA
B30: design_604_3e0b3014-b333-46f1-8adc-d7f0bf8048fa_1248_dldesign_0_cycle1_af2pred (protein)
chain: NAYEEAKKAVDEMEKAMKALAKADPSLADEMKDKIATARKRLEAAKTDEEYKKVAEEAKKAKAAAQSILDALKKN
B31: design_604_3e0b3014-b333-46f1-8adc-d7f0bf8048fa_694_dldesign_0_cycle1_af2pred (protein)
chain: SVEEKLKEAEKVFKEVEERAKKVEAKDPEEGKKLREELAKARELAESDPSKAPEAAQQARIALTEAEWEVRKKEK
B32: design_604_3e0b3014-b333-46f1-8adc-d7f0bf8048fa_1534_dldesign_0_cycle1_af2pred (protein)
chain: KTEAIQKFADTLSEIIKLAAEAGKKSGKTAEYQALIEGALSGDFETAVKNAKEAAKLAKKDDPELGKKIEEAAKKLAEYAKKVLES
B33: design_604_3e0b3014-b333-46f1-8adc-d7f0bf8048fa_1395_dldesign_0_cycle1_af2pred (protein)
chain: AEKEELIAKAKEIAAKSAEVAKEAKKLGKDAAEAETTAKEAQKTAEEAIKKAEAGEIDVETLKKLVSKAAGLYYEAKSYLEVVKKKKE
B34: design_604_3e0b3014-b333-46f1-8adc-d7f0bf8048fa_936_dldesign_0_cycle1_af2pred (protein)
chain: MEEAKEKAKEQIKKLKEAAEKAVKVYKEIGKEEEAKKIKEEAKKAEKEAEKLLEKDPYEGAQLAQEALAEAKAELSRAEKELKK
B35: design_604_3e0b3014-b333-46f1-8adc-d7f0bf8048fa_1261_dldesign_0_cycle1_af2pred (protein)
chain: EAEKAAKKAEEVGKKAVKEVKKAVEEGLPKEELSKVVHEEIQKITEASTEAARIAEEKAGKEAGEKVLKAGEEARKKLIAIAKE
B36: design_604_3e0b3014-b333-46f1-8adc-d7f0bf8048fa_1332_dldesign_0_cycle1_af2pred (protein)
chain: EEVKEYLAKLSAEAYELLAEAEVLYKKTGSEKAKEAKELAKEALKELKEAGKLLEEDPEKAKEKAKIGEEKLKKAKEILEEIYKE
B37: design_604_3e0b3014-b333-46f1-8adc-d7f0bf8048fa_1621_dldesign_0_cycle1_af2pred (protein)
chain: MEAEKRNEEYAKEVEELYKKVLDGDIEEDKEALKKAEKLLEEAEADPEMKEEVLKGLRAAVRMAKASIEAEEKR
B38: design_604_3e0b3014-b333-46f1-8adc-d7f0bf8048fa_1429_dldesign_0_cycle1_af2pred (protein)
chain: DKQVISNKAKAQAERAKQAAKNILKTGDASLAPKVKEIAKKAEKAAKEAEKAGDKESAKEAKKAAKEAKKAAKKVEE

Molecular target: VTCN1, Q7Z7D3
Sequence (Q7Z7D3 whole entry): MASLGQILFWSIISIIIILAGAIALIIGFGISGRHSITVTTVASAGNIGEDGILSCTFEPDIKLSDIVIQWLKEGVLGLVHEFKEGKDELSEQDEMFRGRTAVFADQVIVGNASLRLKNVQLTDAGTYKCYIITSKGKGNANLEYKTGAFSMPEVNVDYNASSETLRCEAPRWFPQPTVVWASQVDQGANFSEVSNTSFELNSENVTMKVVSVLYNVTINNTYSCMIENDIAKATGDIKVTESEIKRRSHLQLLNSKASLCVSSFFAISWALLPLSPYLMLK

| Binder | binding in a display sort |
| --- | --- |
| B1 | not found |
| B2 | not found |
| B3 | not found |
| B4 | not found |
| B5 | not found |
| B6 | not found |
| B7 | not found |
| B8 | not found |
| B9 | not found |
| B10 | not found |
| B11 | not found |
| B12 | not found |
| B13 | not found |
| B14 | not found |
| B15 | not found |
| B16 | not found |
| B17 | not found |
| B18 | not found |
| B19 | not found |

| Binder | binding in a display sort |
| --- | --- |
| B20 | not found |
| B21 | not found |
| B22 | not found |
| B23 | not found |
| B24 | not found |
| B25 | not found |
| B26 | not found |
| B27 | not found |
| B28 | not found |
| B29 | not found |
| B30 | not found |
| B31 | not found |
| B32 | not found |
| B33 | not found |
| B34 | not found |
| B35 | not found |
| B36 | not found |
| B37 | not found |
| B38 | not found |
